# Measurements published in PubChem BioAssay (NCATS).
# Inconclusive results are not listed. A call without a number means that no potency is given here. The source made the active and inactive calls. Calls follow the shape of the full dose curve.
# Target: Nucleoprotein (Lymphocytic choriomeningitis virus (strain Armstrong)) (UniProt P09992)
# Assay: qHTS for Inhibitors of the Functional Ribonucleoprotein Complex (vRNP) of Lymphocytic Choriomeningitis Arenaviruses (LCMV): LCMV Primary Screen - GLuc reporter signal (AID 1347086); also: nearly all actives have a fitted effect of over 70% in size
# Settings: LCMV minigenome vRNP cell assay, Gaussia luciferase reporter; series mostly up to 57.5 µM
# Potency is read from the fitted curve at half-maximal effect.
# Nucleoprotein (Lymphocytic choriomeningitis virus (strain Armstrong)), sequence (P09992 whole entry, looked up): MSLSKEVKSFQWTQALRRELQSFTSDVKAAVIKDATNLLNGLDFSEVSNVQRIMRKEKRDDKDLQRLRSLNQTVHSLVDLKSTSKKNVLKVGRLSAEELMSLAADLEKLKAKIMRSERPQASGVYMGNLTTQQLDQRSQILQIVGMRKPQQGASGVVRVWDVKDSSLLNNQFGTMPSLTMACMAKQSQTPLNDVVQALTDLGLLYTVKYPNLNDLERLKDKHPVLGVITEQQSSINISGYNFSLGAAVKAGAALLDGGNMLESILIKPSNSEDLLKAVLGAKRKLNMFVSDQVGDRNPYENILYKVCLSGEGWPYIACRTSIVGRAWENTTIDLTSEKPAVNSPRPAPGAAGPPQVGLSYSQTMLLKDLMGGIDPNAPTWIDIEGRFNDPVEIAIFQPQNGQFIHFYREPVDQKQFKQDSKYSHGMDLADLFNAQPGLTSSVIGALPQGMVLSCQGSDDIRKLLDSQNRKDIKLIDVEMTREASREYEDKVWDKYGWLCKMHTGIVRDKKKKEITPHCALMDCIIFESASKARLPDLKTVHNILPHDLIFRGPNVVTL
row,SMILES,Potency
1,CC(C)(C)c1cc(NC(=O)Nc2ccc(-c3cn4c(n3)sc3cc(OCCN5CCOCC5)ccc34)cc2)no1,inactive
2,N#Cc1ccc(NC(=O)Nc2ccccc2Br)c2n[nH]nc12,inactive
3,O=c1[nH]nc(Sc2ncc([N+](=O)[O-])s2)n1-c1ccc2c(c1)OCCO2,inactive
4,N#Cc1ccc(COC[C@H]2O[C@@H](n3c(NCc4ccc(Cl)c(Cl)c4)nc4c(N)ncnc43)[C@@H](O)[C@@H]2O)cc1,inactive
5,CC(C)OC(=O)C1=CN(C(=O)c2ccc(F)c(F)c2)CC(C)(C)c2c1[nH]c1ccccc21,inactive
6,C=C[C@@H]1CN2CCC1C[C@H]2[C@H](O)c1ccnc2ccccc12 (some centres undefined),inactive
7,O=c1cc(N2CCOCC2)oc2c(-c3cccc4c3sc3ccccc34)cccc12,inactive
8,CC(C)(N)C(=O)N[C@H](COCc1ccccc1)C(=O)N1CCC2(CC1)CN(S(C)(=O)=O)c1ccccc12,inactive
9,CS(=O)(=O)c1ccc(C(=O)Nc2ccc(Cl)c(-c3ccccn3)c2)c(Cl)c1,inactive
10,Cc1cnc(Nc2ccc(OCCN3CCCC3)cc2)nc1Nc1cccc(S(=O)(=O)NC(C)(C)C)c1,inactive
11,CCN(CC)c1ccc(C(=C2C=CC(=[N+](CC)CC)C=C2)c2cc(S(=O)(=O)O)ccc2S(=O)(=O)[O-])cc1,inactive
12,CNc1nccc(-c2cccnc2Oc2cc(C(=O)Nc3cccc(C(F)(F)F)c3)ccc2C)n1,inactive
13,CNC(=O)c1cc(Oc2ccc(NC(=O)Nc3ccc(Cl)c(C(F)(F)F)c3)c(F)c2)ccn1,inactive
14,Cn1c(NCCN(CCO)CCCc2ccc([N+](=O)[O-])cc2)cc(=O)n(C)c1=O,inactive
15,O=C(O)c1ccc(-c2cc3cccnc3c(-c3ccc4nonc4c3)n2)cc1,inactive
16,Cc1cccc(-c2[nH]ncc2-c2ccc3ncccc3n2)n1,inactive
17,CN1C(=O)c2ccccc2C1=O,inactive
18,CN1CCN(CCOc2cc(OC3CCOCC3)c3c(Nc4c(Cl)ccc5c4OCO5)ncnc3c2)CC1,inactive
19,O=S(=O)(N=Cc1c(O)ccc2ccccc12)c1cccs1,inactive
20,COc1cc2c(cc1OC)[C@@H]1C(=O)c3ccc4c(c3O[C@@H]1CO2)C=CC(C)(C)O4,0.243 µM (active)
21,Cc1ccc(F)c(NC(=O)Nc2ccc(-c3cccc4[nH]nc(N)c34)cc2)c1,inactive
22,CNCc1ccc(-c2[nH]c3cc(F)cc4c3c2CCNC4=O)cc1,inactive
23,Fc1cc(-c2cccc3ncc(-c4cnn(C5CCNCC5)c4)nc23)cc(F)c1CN1CCOCC1,inactive
24,NC(=O)c1c(OCc2c(F)cc(Br)cc2F)nsc1NC(=O)NCCCCN1CCCC1,inactive
25,CC(C)Oc1cc(Nc2nc(N[C@@H](C)c3ccc(F)cn3)ncc2Cl)[nH]n1,inactive
26,COCCNCCCn1c(C(=O)CF)c(-c2ccc(C)cc2)c2c(N)ncnc21,inactive
27,O=C(c1cc(Cc2n[nH]c(=O)c3ccccc23)ccc1F)N1CCN(C(=O)C2CC2)CC1,inactive
28,COc1c(Cl)cc2c([nH]c3cnccc32)c1NC(=O)c1cccnc1C,inactive
29,CCOc1ccn(-c2ccc(F)cc2)c(=O)c1C(=O)Nc1ccc(Oc2ccnc(N)c2Cl)c(F)c1,inactive
